# Source: PubChem (National Center for Advancing Translational Sciences (NCATS))
# TGFb SMAD3 inh: TGF-b pathway inhibition | HepG2 CAGA-GFP TGF-b/SMAD3 reporter, GFP fluorescence, 18 h; TGF-beta stimulated, 500 pg/mL final | Potency, µM (doses to about 46.1 µM), hits mostly inhibitors | hit rate 1.2% among 410,000 | AID 588855; also: nearly all actives have a fitted effect of over 65% in size
#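 GFP signal (ex488/em500-530) from TGF-beta-stimulated HEPG2 CAGA-GFP cells, 500 pg/mL final, 18 h at 37 degrees C in DMEM plus 1% FBS, normalized to unstimulated and DMSO-stimulated controls.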
# KB-3-1 tox: KB-3-1 parental cell cytotoxicity. KB-3-1 viability, CellTiter-Glo ATP luminescence, 72 h. Potency, µM (doses to about 46.1 µM), hits mostly cytotoxic. hit rate 1.4% among 400,000. AID 1347075; also: nearly all actives have a fitted effect of over 60% in size
#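 Here the drug-naive KB-3-1 line serves as comparator for MDR sub-line selectivity; cells received compound titrations, 72 h at 37 °C, then CellTiter-Glo readout.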
# KB-V1 MDR tox: kills drug-selected multidrug resistant KB-V1 cells; KB-V1 MDR cells viability, CellTiter-Glo, 72 h; Potency, µM (series often up to 46.1 µM), usual class: cytotoxic; hit rate 3.4% among 400,000; AID 1347076; also: nearly all actives have a fitted effect of over 60% in size
#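 In this primary screen, KB-V1 cells overexpressing P-gp are incubated with library compounds (lowest to highest concentration) for 72 h at 37 degrees C before a luminescent ATP viability read.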
# HT1080NT lethal: kills 2HG-producing HT-1080-NT fibrosarcoma cells | hit rate 1.6% among 360,000 | HT-1080-NT fibrosarcoma viability, CellTiter-Glo ATP luminescence, 48 h | Potency, µM (highest dose often 46.1 µM), actives largely listed as cytotoxic | AID 686970;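 also: NT is the 2HG producing partner of a matched IDH1 knockdown line; nearly all actives have a fitted effect of over 55% in size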
#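 Viability of the 2HG-overproducing fibrosarcoma line after 48 hours of compound exposure at 37 degrees C was determined by luminescence with CellTiter-Glo, and concentration-effect curves were then fitted and categorized.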
# HT1080 IDH1KD tx: HT-1080 IDH1 knockdown cell toxicity (counter line); AID 686971; HT-1080 IDH1 knockdown viability, ATP luminescence, 48 h; hit rate 2% among 360,000; Potency, µM (series often up to 46.1 µM), usual class: cytotoxic
#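 HT-1080-IDH1KD cells (IDH1 knocked down), 750/well in RPMI with 5% FBS, treated with compound 48 h at 37 degrees C. Viability by CellTiter-Glo luminescence, normalised to DMSO and no-cell wells; concentration-response curves classed.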
# HepG2 tox: counter-screen for TGF-b inhibitors: cytotoxicity in HepG2 cells | HepG2 CAGA-GFP viability, ATP luminescence, 18 h | Potency, µM (titrated, usually from 46.1 µM), most hits filed as cytotoxic | hit rate 0.76% among 410,000 | AID 588856
#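 CellTiter-Glo luminescence gave cytotoxicity after 18 hours at 37 degrees C. The cells were HepG2 CAGA-GFP in 1% FBS DMEM, stimulated with 500 pg/mL TGF-beta after compound addition. %Activity was normalised to no-cell wells (complete cell-killing) and DMSO (no toxicity), and curves were fitted and classified.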
# A number is an active result; - = inactive; ? = inconclusive; . = not tested or not shown; ! = not active in a repeat. Shown are actives, neighbours in structure and some others; about 6.6% of the full set was active somewhere. Calls follow the shape of the dose curve; as a rule, active = well fitted curve in the direction sought with a large enough effect; inconclusive = small, poorly fitted or top-dose-only effect, or another doubt; inactive = no such curve, though single readings can be large; an effect the other way counts as inactive or inconclusive.
SMILES,TGFb SMAD3 inh,KB-3-1 tox,KB-V1 MDR tox,HT1080NT lethal,HT1080 IDH1KD tx,HepG2 tox
c1ccc(-n2cnc3cc(NCc4ccco4)ccc32)cc1,?,23.1µM,?,?,?,-
CCCCNc1nc(N)nc(-c2cc(Cl)ccc2O)n1,?,?,11.6µM,-,-,-
COc1ccc(-n2nc(C(=O)NCC(=O)NCc3ccco3)c3ccccc3c2=O)cc1Cl,-,-,5.8µM,-,-,-
c1ccc(CNc2cccnc2)cc1,-,-,-,-,-,-
CCOC(=O)N1CCN(Cc2ccc3c(c2)OCO3)CC1,-,-,-,-,-,-
O=C(Nc1ccccc1)Nc1cc(Cl)cc(Cl)c1,15.8µM,?,?,16.4µM,14.6µM,-
OC1(c2cccc(C(F)(F)F)c2)CCN(c2ncnc3c2[nH]c2ccccc23)CC1,?,?,?,23.1µM,?,-
Cc1cccc(NC(=O)c2cnn(-c3ccccc3)c2-n2cccc2)c1C,?,-,-,.,.,-
O=S(=O)(NCc1ccc(F)cc1)c1ccc2[nH]c3c(c2c1)CCCC3,18µM,-,-,.,.,-
Cc1cc(C(=O)Cn2ncc(Cl)c(Cl)c2=O)c(C)n1CC(F)(F)F,?,?,?,8.2µM,5.8µM,-
O=C(CN(c1ccccc1F)S(=O)(=O)c1ccccc1)NC1CCCCCC1,-,-,4.6µM,-,?,-
CCN(CC)CCCCNc1ncc2cc(-c3cc(OC)cc(OC)c3)c(NC(=O)NC(C)(C)C)nc2n1,?,-,?,16µM,9.2µM,14µM
O=C(OCc1ccco1)c1ccc2c(c1)N(Cc1cccc(F)c1)C(=O)c1ccccc1S2,-,-,?,.,.,-
Cc1ccc(O)c(-c2n[nH]c3c2C(c2ccc(F)cc2)N(Cc2ccco2)C3=O)c1 (configuration not stated),?,?,-,.,.,-
CCc1ccc(NC(=O)CSc2nnc(-c3n[nH]c4ccccc34)n2-c2ccccc2)cc1,-,-,-,-,-,-
Cc1ccc(S(=O)(=O)N2CCCN(C(C)c3nc4ccccc4c(=O)[nH]3)CC2)cc1 (configuration not stated),14µM,-,-,-,-,-
CC(C)CNC(=O)Nc1cc(C(=O)NCc2ccc(C(C)C)cc2)ccc1N1CCCC1,-,-,-,.,.,-
COc1cc(NC(=O)Nc2nc(C(N)CCc3ccccc3)cs2)cc(OC)c1OC (configuration not stated),?,?,-,18µM,?,-
CCOC(=O)c1c(NC(=O)Nc2ccc(F)cc2)sc(C(=O)N(C)C)c1C,-,-,-,.,.,-
Cc1ccc(S(=O)(=O)c2nc(S(=O)(=O)c3ccccc3)sc2NCCCOC(C)C)cc1,-,-,-,.,.,-
CCCCc1c(-c2ccccc2OC)ncn1CCc1cccc(Cl)c1,.,?,14.6µM,18.4µM,?,.
COc1ccc2c(c1)c1c3n2CCN(C)C3=NCC1,-,-,-,-,-,-
Cc1ccc(CNC(=O)CSc2nc3ccsc3c(=O)n2NC(=O)c2ccccc2)cc1,-,-,-,-,-,-
O=c1cc(-c2ccc(F)cc2)oc2ccccc12,-,?,13µM,-,-,-
CCCCn1c(SCC(=O)Nc2cc(C)on2)nc2ccccc2c1=O,-,-,-,-,-,4µM
SMILES,TGFb SMAD3 inh,KB-3-1 tox,KB-V1 MDR tox,HT1080NT lethal,HT1080 IDH1KD tx,HepG2 tox
COc1cccc(C(O)c2nc(-c3cncnc3)cs2)c1 (configuration not stated),-,-,-,-,-,-
Cc1ccccc1NC(=O)CSCc1nc(N)nc(Nc2ccccc2C)n1,-,-,-,-,-,-
C=CCN1C(=O)C(CC(=O)Nc2ccc(OCCC)cc2)N(CCCN2CCN(Cc3ccccc3)CC2)C1=S (configuration not stated),?,-,?,16µM,16µM,-
COc1ccc2cc(C(=O)/C=C/c3cc(OC)c(O)c(OC)c3)ccc2c1,?,?,-,20.6µM,16.4µM,17.8µM
O=CNc1cc(-c2ccc(C(=O)NC3CC3)cc2)cn2c(-c3ccccc3)cnc12,-,?,?,6.51µM,5.8µM,-
CCc1ccc(C2c3c(oc4ccc(F)cc4c3=O)C(=O)N2CCc2ccc(OC)cc2)cc1 (configuration not stated),-,-,-,.,.,-
